Measured values: PubChem BioAssay AID686978 (National Center for Advancing Translational Sciences (NCATS), 2013)
Values joined by “and” are separate entries in the source; they are usually repeats but may differ in a detail not shown here. Identical values can stand only once. In all, about 420,000 compounds went through this assay and about 64,000 (15%) were called active. Inconclusive results (about 27%) are left out. The call rests on the fitted dose curve; in most records, active means well fitted inhibition curve with a large enough effect; inconclusive means small, poorly fitted or top-dose-only effect; inactive means flat fitted curve, though single readings scatter. These entries were drawn from the full list. Where a call stands in place of a potency, no number is given.

Experiment: qHTS for Inhibitors of human tyrosyl-DNA phosphodiesterase 1 (TDP1): qHTS in cells in absence of CPT; further: nearly all actives have a fitted effect of over 55% in size
Conditions: DT40 Tdp1-/- hTDP1 cells, no CPT, ATP luminescence, 48 h; activity change, negative = growth inhibition: at 46.2 µM (top of the series)
In short: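 Growth of hTDP1-complemented DT40 Tdp1-knockout cells is measured by ATP luminescence after at least 48 hr compound exposure at 37 °C, with DMSO substituting for the 20 nM CPT used in the parallel screen.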
Potency means the concentration at half of the fitted maximal effect.

SMILES	Potency
Cc1ccc(C(=O)NCC2CCCO2)o1 (stereo unspecified)	inactive
O=C(CNC(=O)c1ccccc1F)OCC(=O)c1c[nH]c2ccccc12	inactive
O=C(COC(=O)c1ccccn1)Nc1cccc2ccccc12	inactive
COc1cc([N+](=O)[O-])cc([N+](=O)[O-])c1NC(=O)N1CCOCC1	inactive
FC(F)(F)c1ccc2nnc(-c3c(Cl)cccc3Cl)n2c1	inactive
NS(=O)(=O)c1ccc(CNC(=O)c2cc(S(=O)(=O)N3CCOCC3)ccc2N2CCCC2)cc1	inactive
CCCC(=O)Nc1ncnc2c1ncn2[C@@H]1O[C@@H]2OP(=O)(O)OC[C@H]2[C@H]1OC(=O)CCC	inactive
CCCc1ccc(C(=O)[C@@H]2[C@@H](C(C)=O)N3c4ccc(F)cc4C=C[C@@H]3[C@@]23C(=O)Nc2ccccc23)cc1	18.4 µM (active)
CCOC(=O)C1(C)CCCN(C(=O)c2ccc(F)c(Cl)c2)C1 (stereo unspecified)	20.6 µM (active)
CNc1ncnc2ccc(-c3cccc(NS(C)(=O)=O)c3)cc12	18.4 µM (active)
COc1ccc(C)cc1NC(=O)NCc1ccccn1	inactive
O=C(O)CCC(=O)NCc1ccc(C(=O)O)cc1	inactive
CCCCn1c(N)c(N(CCC(C)C)C(=O)COC(=O)c2ccc(CC)cc2)c(=O)[nH]c1=O	inactive
C[C@H](CO)N1C[C@H](C)[C@@H](CN(C)C(=O)NC2CCCCC2)Oc2ccc(NC(=O)c3ccncc3)cc2C1=O	inactive
CC(=O)N1CCCc2cc(S(=O)(=O)N3CCCC(C(=O)N4CCN(c5cccc(Cl)c5)CC4)C3)ccc21 (stereo unspecified)	2.59 µM (active) and 8.2 µM (active)
Cc1ccc(C(=O)NC2CC(C)(C)NC(C)(C)C2)c(C)c1	inactive
Cc1cccc(N2CC(C(=O)Nc3ccccc3N3CCCC3)CC2=O)c1C (stereo unspecified)	inactive
COC(=O)c1ccc(COC(=O)c2cnc(Cl)c(Cl)c2)cc1	inactive
CC(=O)NC1CCN(CC(=O)Nc2nccs2)CC1	inactive
Cc1ccc(C)c(OCCC(=O)OCC(=O)N2CCN(c3ccccc3)CC2)c1	inactive
COc1ccc(CCNC(=O)CN(c2ccccc2)S(C)(=O)=O)cc1	inactive
COCCNS(=O)(=O)c1cc(Br)ccc1OC	inactive

SMILES	Potency
CCOC(=O)c1cnc(SCC(=O)NCc2ccco2)nc1N	inactive
Cc1cc([N+](=O)[O-])c(=O)[nH]c1C	inactive
Cc1sc2ncnc(N3CCC(C(=O)NNC(=O)c4ccc(F)cc4)CC3)c2c1C	16.4 µM (active)
Cc1cnc(CN(C)C(=O)CC2C(=O)NCCN2Cc2cccc(F)c2F)[nH]1 (stereo unspecified)	inactive
COc1cc(F)ccc1-c1cc(C(=O)NCC2CCCCC2)[nH]n1	inactive
OCCCNc1nccc(-c2cc(Nc3cccc(Cl)c3)ncn2)n1	0.731 µM (active)
O=C(O)CCCC(=O)Nc1ccccc1-n1ccnc1	inactive
O=C(CC(NCCN1CCOCC1)C(=O)O)Nc1cccc(Cl)c1 (stereo unspecified)	inactive
COc1ccc(CNC(=O)CC2Oc3ccc(C)cc3NC2=O)cc1 (stereo unspecified)	inactive
CC(C)(O)C#Cc1ncc(C(F)(F)F)cc1Cl	inactive
O=C(c1ccc(C(F)(F)F)cc1)N1CCC(c2nc(-c3ccc(S(=O)(=O)N4CCCC4)cc3)no2)CC1	18.4 µM (active)
O=S1(=O)CCN2C(=N1)SC1=C2CCN(Cc2ccccc2)C1	inactive
Cc1nc2nc(C)c(CCC(=O)N3CCN(c4ccccc4)CC3)c(C)n2n1	inactive
CC1(C(=O)NCc2ccc3c(c2)OCO3)CCN1C(=O)Cc1cccs1 (stereo unspecified)	inactive
O=S(=O)(NCCS(=O)(=O)N1CCN(c2ccccc2)CC1)c1ccc(F)cc1	inactive
CC(=O)C[C@H](O)CC(=O)[C@@H]1OC(=O)[C@@H](C)C/C=C\Cc2ccccc21	inactive
CCCc1nn(C)c2c(=O)[nH]c(-c3cc(S(N)(=O)=O)ccc3OCC)nc12	inactive
CCOC(=O)CSc1nnc(NC(=O)C2CC(=O)N(c3ccc(F)cc3)C2)s1 (stereo unspecified)	inactive
CC(C)C(=O)NC(NC(=S)NC1CCS(=O)(=O)C1)C(Cl)(Cl)Cl (stereo unspecified)	inactive
CCCCC(NS(=O)(=O)c1ccc(C)cc1)C(=O)Oc1ccc2c3c(c(=O)oc2c1)CCC3 (stereo unspecified)	inactive
Cc1nnc(-c2ccc(Oc3ccc(C)c(C)c3)c([N+](=O)[O-])c2)o1	9.2 µM (active)
Cc1cc(=O)n2nc(N3CCCC3C(=O)NCCCN3CC(C)CC(C)C3)sc2n1 (stereo unspecified)	inactive

SMILES	Potency
CSc1ccc(Cl)c(C(=O)OCC(=O)N2CC(C)OC(C)C2)c1 (stereo unspecified)	inactive
Cc1cccc(N2CCN(C3=C(c4ccccc4)C(=O)c4ccccc43)CC2)c1C	11.6 µM (active)
Cc1ccc(NC(=O)CSc2nnc3[nH]c(=O)cc(C)n23)cc1Cl	inactive
COc1ccc(N2CC(NS(=O)(=O)c3ccc4ccccc4c3)CC2=O)cc1 (stereo unspecified)	23.1 µM (active)
CC(C)NC(=S)NN=C1CCCCCCCCCCC1	13 µM (active)
Cc1ccc(C(=O)N2CCCC(c3ccccc3)=N2)cc1	inactive
Cc1cc(Nc2ccccc2)n(CCC#N)n1	inactive
C=CCOc1ccc(/C=C2\SC(=S)N(CCC(=O)O)C2=O)cc1	inactive
O=C(CSc1nc2ccccc2[nH]1)Nc1nc(-c2ccccc2)c(-c2ccccc2)o1	inactive
Cc1ccccc1NC(=O)NC1(C(=O)N2CCCC2)CCCCC1	inactive
CC(C)(C)NC(=O)NCc1ccco1	inactive
COc1ccc(C2C(C(C)=O)=C(O)C(=O)N2CCc2c[nH]c3ccccc23)cc1 (stereo unspecified)	inactive
Cc1ccc(-c2nc(C#N)c(NCCCn3ccnc3)o2)cc1	inactive
CCn1c(CC(=O)Nc2ccccc2C)nnc1SCC(=O)NC1=NCCS1	inactive
CCNC(=O)C1(C)CCCN(C(=O)c2c(C)noc2C)C1 (stereo unspecified)	inactive
COc1ccc(CN2CCCC(C(=O)c3ccc(Cl)cc3)C2)cc1Cn1cncn1 (stereo unspecified)	18.4 µM (active)
O=C(NNC(=O)c1ccccc1O)c1ccccc1O	2.91 µM (active)
O=c1c(CCc2ccccc2)nc2cncnc2n1C1CC1	inactive
CCOc1ccccc1NC(=O)CCS(=O)(=O)c1cccc2nsnc12	inactive
COc1ccc(S(=O)(=O)NNC(=O)Nc2ccc(C)cc2)c(OC)c1	inactive
Cc1ccc(NC(=O)CSCC(=O)Nc2sccc2C#N)cc1	inactive
C=CCn1c(=S)[nH]c2nc3c(cc2c1=O)COC(C)(C)C3	inactive
